Source: PubChem BioAssay AID687031 (Broad Institute, 2013)
Hit rate of the full screen: of about 1,400 compounds, about 50 (4%) were called active.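 Rule for the calls: active = fitted curve reaches 30% CPE protection at or below the top valid dose, with every test run called active; inconclusive = test runs disagree, some active and some not; inactive = every test run inactive, including effects in the wrong direction.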 A selection follows. Measured potencies and affinities stand elsewhere.

Assay: Dengue virus 2 cytopathic effect protection, dose response, BHK-21 cells, ATP luminescence, cherry-pick (AID 687031);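 note: 0% = infected DMSO wells and 100% = uninfected cell wells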
Conditions: BHK-21 DENV2 CPE protection, 5 d; series mostly up to 19.5 µM; CPE protection (higher = active): at the top concentration

CPE protection (higher = active), inactive:
O=C(C[C@H]1C[C@@H]2c3cc(NC(=O)CC4CC4)ccc3O[C@@H]2[C@H](CO)O1)NCc1ccccc1 -5.22%, CN(C)CC(=O)Nc1ccc2c(c1)[C@H]1C[C@H](CC(=O)NC3CCCCC3)O[C@@H](CO)[C@H]1O2 0.976%, Cc1ccc(NCC(=O)N/N=C/c2cccc(Br)c2)cc1 7.97%, CCCCCC(=O)N1C[C@@H](n2cc(C3CC3)nn2)[C@H](O)C[C@@H]1c1ccccc1 -7.51%, Cc1ccccc1CN1C(=O)CN(S(C)(=O)=O)CC1(C)C(=O)NCc1ccccc1 (stereo not given) -24.2%, CC(=O)Nc1cccc(C(=O)OC(C)C(=O)NC(=O)NC2CCCCC2)c1 (stereo not given) -3.28%, COCCNC(=O)C1CCC(CNS(=O)(=O)c2ccc(F)cc2)CC1 (stereo not given) -10.5%, CCOC(=O)C1=C(C)NC(=O)NC1c1ccc(N(C)C)cc1 (stereo not given) -0.681%, N#C[C@@H]1[C@H](c2ccc(-c3ccccc3F)cc2)[C@H](CO)N1C(=O)C1CC1 -0.808% [at 21 µM], CCN(CC(=O)Nc1c(F)cccc1F)C(=O)C1CCN(S(=O)(=O)c2ccc(F)cc2)CC1 -5.16%, Cc1ccc(S(=O)(=O)N2CCOCC2)cc1NC(=O)CN(C)CC(=O)Nc1cccc(F)c1 -5.13%, COc1ccc(-c2cc(C(=O)NCCCN3CCCC3=O)c3ccccc3n2)cc1 -27.2%, CSc1cccc(NC(=O)CC2Oc3ccccc3NC2=O)c1 (stereo not given) -0.118%, CCOc1ccc(N(CC(=O)NC2CCCC(C)C2C)S(=O)(=O)c2c(C)noc2C)cc1 (stereo not given) -13.2%, Cn1c(=O)c2[nH]c(CCCCc3nc4ccccc4[nH]3)nc2n(C)c1=O 6.76%, COc1ccc(CC(N)c2csc(NC(=O)c3ccc(OC)cc3)n2)cc1 (stereo not given) -8.87%, Nc1ccc(CC(N)c2csc(Nc3cc(Oc4ccccc4)ncn3)n2)cc1 (stereo not given) -9.32%, CC(C)SCc1cc(N2CCCC2)nc(-c2ccccc2)n1 -9.75%, COc1ccccc1-c1noc2c1C(=O)N(Cc1cn(Cc3ccccc3)nn1)CC2 6.91%, COc1ccc2ccccc2c1-c1sc(Nc2ccccc2)n[n+]1-c1ccc(F)cc1 -20%, CNC[C@@H]1OCCCC[C@H](C)Oc2ccc(NS(=O)(=O)c3c(C)noc3C)cc2C(=O)N([C@@H](C)CO)C[C@@H]1C 4.03%, CC1CCCCC12NC(=O)N(CC(=O)NCc1cccs1)C2=O (stereo not given) 2.88%, O=C(NCc1cccs1)c1cccc(Nc2nc3ccc(Br)cc3[nH]2)c1 -1.49%, CN(Cc1ccccc1)CC1CCCN(CCc2ccccc2F)C1 (stereo not given) 3.08%, CC(C)Cc1ccc(C(C)C(N)=NCCc2ccccc2)cc1 (stereo not given) 21.7%, CCN(C)C1CN(Cc2cn(Cc3ccc(F)cc3)nn2)S(=O)(=O)C1 (stereo not given) -3.5%, CCOc1ccc(Oc2nc(NCC(C)C)nc(OC)n2)nn1 -24.7%, O=C(NC(C(=O)N1CCCC1C(=O)NC1CCCC1)c1ccccc1)c1cccs1 (stereo not given) -11.5%, NS(=O)(=O)c1ccc(CCNC(=O)C2CCCN2C(=O)c2cccs2)cc1 (stereo not given) -11.5%, CCC(=O)N1CC2(C1)CN(C(=O)Nc1ccc(F)cc1)[C@H](CO)c1c2c2ccc(OC)cc2n1C 5.8%, Cc1ccc(-c2nc(N3CCN(C)CC3)c3ccccc3n2)cc1 12.5%, COc1ccc(/C=N/NC(=O)c2nc(-c3ccccc3)n(-c3ccccc3)n2)cc1OC 6.48%, CCCNC(=O)C[C@H]1CC[C@@H]2[C@H](COC[C@H](O)CN2C(=O)CC)O1 36.8%, CCNC(=O)C[C@H]1CC[C@H]2[C@@H](COC[C@H](O)CN2C(=O)c2cccnc2)O1 24.6%, Cc1ccc(SCCN2CCC(NC(=O)OCc3ccccc3)CCC2=O)cc1 (stereo not given) -8.36%, Cc1ccc(S(=O)(=O)Nc2ccc3c(c2)C(=O)N([C@@H](C)CO)C[C@@H](C)[C@H](CN(C)S(=O)(=O)c2ccc(Cl)cc2)OCCCC[C@@H](C)O3)cc1 -29.8%, Cc1cc(OCC(=O)NC2CC(C)(C)NC(C)(C)C2)c(C)cc1Br -5.56%, CCc1cc(=O)oc2cc(OCC(=O)NC3CC(C)(C)NC(C)(C)C3)ccc12 3.18%, CC1(C(=O)NCc2ccccc2)CN(S(C)(=O)=O)CC(=O)N1CCc1ccc(O)cc1 (stereo not given) -2.07%, CC(C)CC1NC(=O)c2ccccc2-n2c1nc1ccccc1c2=O (stereo not given) -9.6%, Cc1ccc(S(=O)(=O)N(C)CC(=O)Oc2ccc(-c3nnco3)cc2)cc1 -21.8% [at 10 µM], N#Cc1cc2cc3c(cc2nc1Cl)OCCO3 -12.1%, CCN(CC)C1CCN(Cc2c(C(=O)N3CCCCCCC3)nc3ccc(Cl)cn23)C1 (stereo not given) -11.9%, O=C(CN1CCc2cc3c(cc2C1)OCCCO3)Nc1ccccc1 17.2%, CN(C)CCCNc1cc(O)c2ncccc2c1 -6.23%, C/C=C/c1ccc([C@@H]2[C@@H](CO)N(C(C)=O)[C@@H]2CNC(=O)CC2CC2)cc1 4.22% [at 21 µM], O=C(NCC1CC1)c1onc(CSc2ccc(F)c(F)c2)c1C(=O)NCC1CC1 10.7%, COc1cc(C)nc(N2CCC(C(=O)NCC3CCCO3)CC2)n1 (stereo not given) 18.9%, O=C(NCCS(=O)(=O)N1CCN(c2ccccc2)CC1)C1CC1 14.1%, O=C(CCc1nnc(Cc2c[nH]c3ccccc23)o1)NCCC1CCCCO1 (stereo not given) 17.1%, COc1ccc(S(=O)(=O)N2CCCCC2c2cc(C(=O)Nc3ccccc3)no2)cc1 (stereo not given) 23%, COC(=O)N1CCCCC1c1cc(C(=O)Nc2ccccc2Cl)no1 (stereo not given) -13.9%, Cc1ccc([C@H]2C[C@@H](n3cc(-c4ccc(F)cc4)nn3)[C@H](O)CN2C(=O)c2cccs2)cc1 -9.7%, CCC(=O)N1CC[C@@H]2[C@@H](CO)Nc3ccc(-c4ccc(OC)cc4)cc3[C@@H]21 -14%, O=C(O)c1ccc(CNC(=O)C2CCCN2C(=O)OCc2ccccc2)cc1 (stereo not given) 1.02%, O=C(NCc1ccccc1)c1ccccc1 -3.58%, Cc1ccc(OCc2nnc(SCc3cc(=O)[nH]c4ccccc34)n2-c2ccccc2)cc1 -15.6%, CO[C@@H]1CN(C)C(=O)c2ccc(NC(=O)Nc3cc(F)ccc3F)cc2OC[C@@H](C)N(C(=O)c2ccccn2)C[C@H]1C 17.2% [at 21 µM], CC1=C(C(=O)N(C)C)CC(CC(=O)NC2CCCCC2)C(=O)N1Cc1ccc(C(C)(C)C)cc1 (stereo not given) 17.7%, CN(CC(=O)Nc1cccc(F)c1)C(=O)c1ccccc1CCc1ccccc1 -11.4%, C[C@H](CO)N1C[C@H](C)[C@@H](CN(C)C(=O)C2CC2)Oc2cc(C#Cc3ccccc3)ccc2S1(=O)=O -7.48%, Cc1cc(OCc2cc(C(=O)N(C)C(C)c3ccccn3)no2)cc(C)c1Cl (stereo not given) -3.99%, COc1cc(C)ccc1OCc1cc(C(=O)NCCN2CCCC(O)C2)no1 (stereo not given) 4.9%, Cc1c(C(=O)N2CCCC2)oc2ccc(Br)cc12 -4.23%, C[C@@H]1CN([C@H](C)CO)C(=O)Cc2cc(NC(=O)CCCCCC(=O)Nc3ccccc3N)ccc2O[C@@H]1CN(C)Cc1ccc(C(F)(F)F)cc1 -7.66% [at 16 µM], Cc1ccc(S(=O)(=O)NC(=O)C2(C)CCN2C(=O)Cc2cccs2)cc1 (stereo not given) -2.07%, C[C@H](NC(=O)c1ncn(Cc2ccccc2)c1C(=O)N[C@@H](C)c1ccccc1)c1ccccc1 -10.4%, C[C@H](CO)N1C[C@H](C)[C@H](CN(C)C(=O)Nc2ccc(C(F)(F)F)cc2)OCCCC[C@H](C)Oc2ccc(NS(=O)(=O)c3ccc(F)cc3)cc2C1=O 7.18%, CCC(=O)N1CC[C@@H]2[C@H](CO)Nc3ccc(-c4cccc(C#N)c4)cc3[C@@H]21 22.9%, O=S(=O)(c1ccc(F)cc1)N1CC[C@@H]2[C@H]1c1cc(-c3ccc(F)cc3)ccc1N[C@@H]2CO -24%, COc1cccc(C(O)c2nc(-c3cc(F)cc(F)c3)cs2)c1 (stereo not given) -22.6%, CC(NC(=O)CCc1ccccc1)c1ccc2c(c1)OCO2 (stereo not given) 1.74%, CC(CNC(=O)Cn1ccc(NC(=O)OCc2ccccc2)nc1=O)c1ccccc1 (stereo not given) -2.22%, CCCCCCN1CCN(C2CN(Cc3ccc(F)cc3)S(=O)(=O)C2)CC1 (stereo not given) -15.2%, O=C(c1cnccn1)N1CC[C@@H]2[C@@H](CO)Nc3ccc(-c4ccccc4F)cc3[C@@H]21 -9.44% [at 21 µM], Nc1c(-c2ccccc2)nc2ncccn12 8.46%, CCOc1ccc(/C=N/NC(=O)c2ccccc2O)cc1CN1CC2CC(C1)c1cccc(=O)n1C2 (stereo not given) -7.87%, CCCc1cc(=O)oc2c(C)c(OCC(=O)N3C[C@H]4C[C@@H](C3)c3cccc(=O)n3C4)ccc12 -5.43%, COc1ccc(NS(=O)(=O)c2cccs2)cn1 5.62%, COc1cccc(OC)c1Nc1nc(C)nc2c1nnn2Cc1ccccc1Cl -19.1%
